Only some compounds are listed: those with a hit (about 3.5% of all), similar ones and a draw of the others.
BoNT-A LC inh2 – BoNT/A light chain protease inhibitors, primary screen, biochemical, flow cytometry, MLPCN library. multiplex microsphere protease substrate cleavage. inhibition, % at 10 µM. actives 0.17% (n = 360,000). AID 588499, 2011; also: plate controls were buffer without enzyme for full effect and enzyme alone for no effect
BH1578 lux ind – inducers of Vibrio cholerae quorum light production without autoinducers, primary screen, BH1578 luxS cqsA deficient, single point; V. cholerae BH1578 lux reporter, luminescence, 6 h; activation, % at 18.7 µM; actives 0.16% (n = 350,000); in the data active = activation mostly above about 9.7%, no sharp cut-off; inconclusive = no clear call, values can overlap the other calls; inactive = mostly below about 3.7%
Anthrax LF prot – Bacillus anthracis LF protease inhibitors, primary screen, biochemical, multiplex microsphere, MLPCN library; actives 0.12% (n = 360,000); multiplex microsphere protease cleavage assay; inhibition, % at 10 µM; Lethal factor (Bacillus anthracis), P15917; AID 588501, 2011; also: plate controls were buffer without enzyme for full effect and enzyme alone for no effect
Target sequence (P15917 whole entry, looked up): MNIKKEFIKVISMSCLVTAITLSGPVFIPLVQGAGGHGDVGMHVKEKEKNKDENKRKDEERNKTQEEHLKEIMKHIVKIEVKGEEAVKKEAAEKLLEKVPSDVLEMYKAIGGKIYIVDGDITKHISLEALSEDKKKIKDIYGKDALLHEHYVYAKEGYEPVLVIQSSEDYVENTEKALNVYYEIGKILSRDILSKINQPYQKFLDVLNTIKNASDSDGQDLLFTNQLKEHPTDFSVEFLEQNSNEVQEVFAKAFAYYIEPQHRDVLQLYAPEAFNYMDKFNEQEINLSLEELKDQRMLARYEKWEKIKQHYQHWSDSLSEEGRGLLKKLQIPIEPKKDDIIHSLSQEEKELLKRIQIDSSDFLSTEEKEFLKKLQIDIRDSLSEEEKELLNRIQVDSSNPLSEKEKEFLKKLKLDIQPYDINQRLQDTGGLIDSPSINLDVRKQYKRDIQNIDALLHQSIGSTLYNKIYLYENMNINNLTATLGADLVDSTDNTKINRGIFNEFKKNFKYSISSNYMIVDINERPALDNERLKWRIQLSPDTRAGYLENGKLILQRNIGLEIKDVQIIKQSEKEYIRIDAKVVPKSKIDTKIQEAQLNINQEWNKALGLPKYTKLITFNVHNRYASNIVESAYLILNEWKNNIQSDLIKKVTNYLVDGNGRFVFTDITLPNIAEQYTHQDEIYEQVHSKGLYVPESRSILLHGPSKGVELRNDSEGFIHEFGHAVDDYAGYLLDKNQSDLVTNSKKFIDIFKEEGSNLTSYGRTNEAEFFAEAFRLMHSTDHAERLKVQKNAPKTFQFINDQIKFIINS
BoNT-F LC inh – BoNT/F light chain protease inhibitors, primary screen, biochemical, flow cytometry, MLPCN library; Multiplex microsphere protease cleavage assay; Botulinum neurotoxin type F light chain protease (Clostridium botulinum); AID 588497, 2011; actives 0.22% (n = 360,000); inhibition, % at 10 µM; in the data active = inhibition above about 35%, passing the limit was not always enough; inconclusive = no clear call, values can overlap the other calls; also: plate controls were buffer without enzyme for full effect and enzyme alone for no effect
Autofluor counter – flagged as autofluorescent in microsphere protease counterscreen; compound autofluorescence counterscreen, microsphere flow cytometry; stronger effect = higher value; fluorescence intensity (concentration not given with the values); actives 3.1% (n = 360,000); AID 624483; in the data active = fluorescence intensity above about 16000; inconclusive = no clear call, values can overlap the other calls
An asterisk follows results filed as active; i = inactive; u = inconclusive; x = no result shown; ! = not active in a repeat. Rule as the data show it, unless noted: active = inhibition above about 30%; inconclusive = no clear call, values can overlap the other calls; inactive = below that.

SMILES	BoNT-A LC inh2	BH1578 lux ind	Anthrax LF prot	BoNT-F LC inh	Autofluor counter
CCN(CC)C(=O)CSc1nc(-c2cccs2)cc(-c2cccs2)c1C#N	13.0	i	2.4	-3.6	3793
COc1ccc(N2C(C(C)=O)=NN(c3ccccc3)C2c2cccs2)cc1 (configuration not stated)	3.5	0.0	2.1	-0.2	2649
CC(C)COC(=O)Nc1nnc(SCc2ccccc2F)s1	1.6	2.0	4.5	6.3	22547*
COc1ccccc1NC(=O)C(C)OC(=O)/C(=C/c1ccccc1)NC(C)=O (configuration not stated)	1.5	i	2.3	u	5155
O=C(CCn1nnc2ccccc21)Nc1nnc(-c2ccccc2F)s1	1.9	i	1.8	3.8	22751*
COc1ccc(CNC(=O)C2CCCN(Cc3nc(-c4cccc(C)c4)oc3C)C2)cc1 (configuration not stated)	0.0	-2.7	-1.3	2.2	2740
C=CCN(CC(=O)O)S(=O)(=O)c1ccccc1C(F)(F)F	0.0	0.0	1.9	-1.7	4174
CCC(C)c1c(O)nc(SCC(=O)N2CCOCC2)[nH]c1=O (configuration not stated)	-3.8	i	-5.6	-6.6	17264*
Cc1cccc(OCCC(=O)NCC(c2ccccc2)N(C)C)c1 (configuration not stated)	-1.5	i	-1.2	1.0	25146*
c1ccc(-c2nnc(CSc3nnc(-c4cccs4)o3)o2)cc1	1.0	-5.3	-2.9	4.5	22467*
O=C(COc1cccc(C(F)(F)F)c1)Nc1ccc(S(=O)(=O)N2CCCC2)cc1	-4.6	-0.2	-3.5	-10.5	25851*
Cc1cc(NS(=O)(=O)c2ccc(NC(=O)c3ccc([N+](=O)[O-])cc3)cc2)nc(C)n1	-0.4	i	-0.1	-1.9	3592
Cc1ccc(OCCCC(=O)NCc2ccco2)cc1	6.2	-0.2	-1.7	8.4	20751*
CCN(CC)CCNC(=O)/C(=N\O)c1ccccn1	0.2	i	-5.4	-2.6	3970
O=C(NCCc1ccccc1)[C@@H]1CC=C[C@@H]2CCN(C3CCCCC3)C(=O)[C@@H]21	-0.5	0.8	-5.1	1.3	3998
CNC(=S)NC12CC3CC(CC(C3)C1)C2	-0.1	i	3.4	-5.0	4324
Cn1c(=O)c([N+](=O)[O-])c(NCc2ccc3c(c2)OCO3)c2ccccc21	x	-0.6	x	x	x
Fc1ccc2c(c1)C(c1ccc(N3CCOCC3)cc1)=NNC(c1cccs1)=N2	u	-1.2	-2.4	3.3	19055*
Clc1ccc(CN2C3=NCCN3c3ccccc32)cc1Cl	0.0	i	0.4	-3.6	23094*
CCN1CCc2nc(NC(=O)c3ccccc3)sc2C1	9.5	-2.8	15.4	-1.5	18645*
Cc1ccc(S(=O)(=O)N2CCC(C(=O)Nc3nnc(C)s3)CC2)cc1	-1.8	i	-6.3	-14.3	3893
O=C(O)CCSCC(=O)Nc1c(C(=O)C2CC2)oc2ccccc12	1.1	-0.5	5.2	u	4048
CCC(=O)Nc1ccc(C(=O)N/N=C/c2ccccc2[N+](=O)[O-])cc1	-1.5	-0.7	-1.6	-4.4	23894*
COc1ccc(-c2cc(=O)oc3c(C)c(OCc4nn[nH]n4)ccc23)cc1	u	-3.0	-9.1	-2.5	23374*
O=C(O)c1nc(N2CCCCC2)ncc1Cl	-1.1	0.7	-2.7	-9.0	2505
SMILES	BoNT-A LC inh2	BH1578 lux ind	Anthrax LF prot	BoNT-F LC inh	Autofluor counter
CC(C)CSc1ncc(-c2cccc(C(F)(F)F)c2)cn1	u	-3.1	1.7	0.4	19690*
COCCn1c(=S)[nH]c2cc(C(=O)N3CCC(C(N)=O)(N4CCCCC4)CC3)ccc2c1=O	2.6	i	-6.6	3.1	22116*
CC(=O)N1C(=O)C(=C2C=C(C)OC(C)=C2)c2ccccc21	0.2	-1.4	-1.0	4.1	23162*
CCOc1cc(C=O)ccc1OCCCN1C(=O)NC(C)(C)C1=O	1.8	4.1	4.9	4.2	22259*
CCn1c(SCC(=O)N/N=C/c2c[nH]c3ccccc23)nnc1-c1ccc(C(C)(C)C)cc1	0.6	-0.4	-1.0	1.6	1871
CC1(C(=O)NS(=O)(=O)c2ccc(C#N)cc2)CCN1C(=O)Cc1ccccc1Cl (configuration not stated)	-0.3	i	4.7	-0.2	3726
COCCn1c(N)c(N(Cc2ccccc2)C(=O)Cc2c(Cl)cccc2Cl)c(=O)[nH]c1=O	0.1	i	-2.5	-4.9	4252
COc1ccc(NCc2cc(=O)oc3cc(NC(C)=O)ccc23)cc1	-2.7	-10.0	-1.9	-18.2	4185
COc1ccc(N2CCN(C(=O)c3csc4ccccc34)CC2)cc1	-0.9	i	-2.7	-3.6	16323*
Oc1ccccc1C1N=C(c2ccccc2)NC(c2ccccc2)=N1	1.1	i	0.3	-0.4	22671*
O=S1(=O)C[C@H](N2CCN(CC3CC3)CC2)[C@@H](COCc2ccccc2)N1	0.8	x	-0.7	-3.1	5935
CCOC(=O)N1CCN(C(=O)CCCCCn2c(=S)[nH]c3ccsc3c2=O)CC1	0.1	-0.5	5.8	-3.9	4166
O=C(COC(=O)c1ccc(O)cc1)NC1CCCCCCC1	0.1	i	3.1	2.4	3706
Cc1ccc(C(=O)CN(C(=O)c2ccc(Cl)c(Cl)c2)N2C(=O)C3CCCCC3C2=O)cc1 (configuration not stated)	0.2	-0.4	-2.5	0.0	10644
Cn1ncc2c(Nc3cccc([N+](=O)[O-])c3)ncnc21	2.0	i	-6.0	1.6	3740
COc1ccccc1NS(=O)(=O)c1cc(NC(=O)CCc2nc3ccccc3c(=O)[nH]2)ccc1C	-0.1	-0.8	-2.2	-2.1	5271
Cc1cc(C(=O)CSc2nnc(-c3ccccc3F)o2)c(C)n1Cc1cccs1	-0.5	-3.0	-1.3	-0.2	20558*
CN1CC(c2ccccc2Cl)C2(COc3ccccc3C2=O)C12C(=O)Nc1ccccc12 (configuration not stated)	0.5	-1.0	-0.2	-0.6	20126*
CCC(C)NS(=O)(=O)c1ccc(S(=O)(=O)N2CCCC3(CCCCC3)C2)cc1 (configuration not stated)	1.6	i	-5.4	-0.5	21732*
O=C(OCc1nc2ccccc2s1)c1ccc(Br)s1	-0.9	-0.2	2.2	-2.9	23134*
CSc1cccc(NC(=O)c2ccc(NC3=NC4CS(=O)(=O)CC4S3)cc2)c1 (configuration not stated)	-0.1	0.1	-2.0	-7.5	5151
